Legend:
Test in all cases: PBM binding z-score (relative to random genomic background probes); higher = stronger binding; sequences stand for … in GC…GCGATTGACAGCGTAGAATGAAGG
[1] = tested on: RARb homodimer (NR concentration 270 nM)
How it was run: (§1)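 Antibodies against each partner of ligand-free nuclear receptor dimers (one per run) detected binding on custom Agilent 4×180K protein-binding microarrays after 1 h incubation. The double-stranded probes had 34-nt variable regions carrying direct-repeat seeds, single-nucleotide variants, half-site ablations and random human genomic background sequences. Binding z-scores, from regression-normalized fluorescence, use the random background probes as reference.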

[2] = tested on: RARg:RXRa (NR concentration 270 nM, RXRa partner concentration 90 nM)
How it was run: as §1

[3] = tested on: RARg homodimer (NR concentration 270 nM)
How it was run: as §1

[4] = tested on: RXRa DBDmut IVT, anti-RXR (DBD mutation: RXRa K156A/R161A, NR concentration 90 nM)
How it was run: as §1

[5] = tested on: RXRa homodimer (NR concentration 180 nM)
How it was run: as §1

[6] = tested on: THRa:RXRa (NR concentration 90 nM, RXRa partner concentration 90 nM)
How it was run: as §1

[7] = tested on: THRa homodimer (NR concentration 90 nM)
How it was run: as §1

[8] = tested on: VDR homodimer (NR concentration 270 nM)
How it was run: as §1

Sequence	PBM binding z-score [1]	PBM binding z-score [2]	PBM binding z-score [3]	PBM binding z-score [4]	PBM binding z-score [5]	PBM binding z-score [6]	PBM binding z-score [7]	PBM binding z-score [8]
CCGACTGGGGCATAAGGTTACAATAAGCCAGCCC	1.61	1.66	1.08	-0.313	1.18	1.95	0.977	-0.296
CCTCAAAGTTCAACTAAGGTAACGTAAAGCACGC	4.3	6.18	6.74	4.41	5.11	5.29	2.38	4.44
ATCGAAAGGTCGACGAAGTGAGTATACACCGTTT	2.14	3.86	3.83	0.645	3.75	1.79	-0.48	0.3
CCTAGCAGGCCAATCTGGGTCACTGAAGGCTTGA	2.38	1.15	1.38	0.114	0.872	3.79	0.399	-0.314
CCGACTGTGGCAGAAAGGTTACCATACCATCCGG	1.82	1.02	0.761	-0.111	1.47	0.958	-0.0743	-0.259
GCTTGTAGATCAAGGTTAAGACAGACTAAGCTAA	0.562	0.461	0.497	-0.0408	0.989	1.27	-0.0509	0.0668
CGAACTAGGTCAGAACAGGACAGTGCAGGATGAT	2.14	2.44	3.46	0.591	1.26	3.38	0.224	0.113
ACTATTAGTTGGGACGAGGGCAACCGATAGGTTG	1.37	0.644	0.82	0.0733	0.516	1.64	0.629	1.12
CCTTACGGGTCACGACGTTATAGCACGACGAGCG	3.34	5.56	5.15	0.951	6.26	2.99	0.181	0.722
GCTAGTTGGTCAGTCAAAGGTCACACACCGGTCG	5.2	5.9	4.85	0.537	5.93	3.52	1.59	1.47
ACTTACGGGTCAACGATGTTATAGCACGCGTATA	3.01	5.25	5	2.19	5.56	2.76	0.387	1.21
TCTGCTAGGTCAGTCGGTCAGCTAACGAGCTGCC	3.32	3.52	4.64	0.278	1.08	1.17	0.0132	-1.13
TCATATAGCTAAAGGTGAAAGTCGAACGATATGA	1.14	1.43	0.944	0.443	1.84	1.18	-0.427	-0.396
CCGACTGGGGCAAGGTTACCATCACGCACAGCCA	1.61	1.08	1.33	-0.402	1.18	1.22	0.274	-0.0347
CCTCGGAGGACAGAAGGTCAGTGCTGTCCGCTTT	3.69	3.14	3.23	0.236	1.25	1.88	-0.0278	0.261
CCTTACGGGGCACGAGGTTATAGCACGACGAGCG	1.27	2.07	1.74	-0.444	1.92	1.48	0.0456	0.346
TGAATGAGGTTATAGGATCAGGGAACGTTGCAAA	0.349	1.53	0.884	0.852	2.42	2.12	0.489	0.329
GCTAGTTGGTCAGTAAAAGGTCACACTCCGGTCG	5.07	5.14	4.48	0.827	5.23	3.58	2.19	1.59
ATCTCTAGGTAAAGATAGTTGAGTGAATGCAAAT	-0.216	0.504	0.43	0.115	0.0675	0.495	0.0736	0.275
CGTCCAAGGTCATAGGAGGCCAGTGAAGACAGAT	4.11	5.88	5.84	3.97	5.41	4.9	2.32	3.03
TGTCAAAGATCAAAGGTAACGTAAGTATCCACAC	0.261	1.26	0.761	-0.668	2.36	1.54	-0.401	-0.267
CCGACTGGGGCATAAGATTACCATAAGCCAGCCC	-0.156	-0.0949	0.359	-0.222	-0.0512	-0.577	-0.917	-0.442
TCATATAGGTACAAGGTGAAAGTCGGTGTGGTAA	1.38	0.762	0.453	2.04	1.33	1.91	1.51	0.703
TCTTGTAGATCAGCAGGATAAGAAAGCTGGCCAA	-0.798	-0.461	-0.47	0.379	-0.273	-0.557	-0.84	-0.775
ATCTCTAGGTAAAGTTCGGTGAAAGATCGATAGA	0.59	0.582	0.694	0.694	0.31	1.1	0.351	0.916
TCGAATAGGTTAGGGGCATTCAGAATGGCGTCGA	1.08	0.753	0.9	1.19	1.15	0.948	0.436	0.995

Sequence	PBM binding z-score [1]	PBM binding z-score [2]	PBM binding z-score [3]	PBM binding z-score [4]	PBM binding z-score [5]	PBM binding z-score [6]	PBM binding z-score [7]	PBM binding z-score [8]
CGTCCAAGCTCAATGCTAGGTCAGTGAAAGCATT	1.84	0.587	0.598	-0.0158	-0.025	1.09	0.344	-0.453
TAGCCTAGGTCTTGGGCCAGTATACCACGCGAAC	0.192	-0.191	-0.198	-0.835	-0.0837	0.0232	0.0319	-0.506
TCGAGTAGGTTACCAATGGCGCATTCAGCTTTCT	0.00418	0.036	0.0712	0.461	0.351	-0.246	-0.453	-0.613
CCTAGCAGGCCAATCTGGGTCACTCAGGGCTTGA	2.15	0.923	1.06	0.0967	0.498	3.58	0.158	-0.303
CCTTACGGATCACTCCAGGTTATAGCATCGGAGT	0.563	0.297	0.583	0.552	0.224	3.06	0.842	0.677
ACTAGCAGGCCAAGGGTCACACAAGATTAGTCCG	4.06	4.6	4.2	0.3	4.68	3.16	0.442	1.42
ATATGTAGGTTATCGGGTCATCCAGTTTGCGCAT	3.46	3.7	2.8	1.33	3.78	3.68	3.07	3.89
CGTCCAAGGTCAAGATCAGTGAAAGAGACTCGAA	3.53	5.63	6.45	3.61	5.54	3.58	1.84	1.6
TCGAGTAAGTTACCAATGGGGCATTCAGCTTTCT	-0.474	-0.261	-0.771	0.494	-0.0395	-0.445	-0.524	-0.319
GCTGCTTGGTCAGGTTGGTCAGCTAACGGGTACG	0.727	-0.088	0.0673	0.0173	-0.438	-0.199	0.0955	0.00601
TCATCTAGGTAATACAGGTGAAAGTCGGCATCTA	0.692	0.578	0.298	1.24	0.959	1.07	0.275	0.373
TTACCAAGGTGAAGATCGTTGATCCCTCTGTAGA	0.271	0.271	0.232	-0.349	0.567	1.58	0.0556	-0.499
CCTTACGGGTCAAGGGTATAGCACGGGTGGTACG	3.17	4.8	4.86	0.672	5.32	2.38	0.0653	0.904
TCATATGGGTAAAGGTGAAAGTCGAACGATATGA	1.36	1.41	0.964	0.352	2.08	1.24	-0.573	-0.341
TAGCCTAGGTCATGGGGGCCAGTATAGTGTCGGC	3.76	4.91	4.98	0.677	3.54	3.64	2.29	1.94
CTCGAAAGGTCGGTTGAGGTGAATATACGGATAA	2.32	2.98	2.77	0.545	2.5	5.06	1.58	0.52
TCATATAGGTAAATGCTAGGCGAAAGTCCGATCT	-0.15	0.217	0.256	1.43	0.556	0.231	0.0597	0.181
TCTCGGAGGACACAAAAGGTCAGAGCTCGACATC	4.4	4.67	4.91	1.15	3.9	3.41	1.1	1.02
GCAGACCGGTGAAACGCAGGTAACTCAGGGTGGC	-0.498	-0.367	-0.32	-1.11	-0.345	0.683	-0.854	-0.771
CATACTGGGCCATTCAGAGGTCATTGATCATATG	4.15	4.52	3.48	1.39	3.85	3.21	1.4	3.67
AGTCAAAGTTCATCGAGGTAACGTAAGATATGCT	4.15	5.57	6.25	4.45	4.87	3.97	1.19	5.6
TCTTGTAGATCAATTGAGGTTAAGAAAGTGCGCT	0.953	0.568	0.0458	1.05	0.886	3.84	0.878	0.579
TCTTGTAGACCAAGCAGGTTAAGAAAGCCTGAGT	0.377	0.0625	-0.186	0.787	0.346	0.395	-0.407	0.173
ACTATTAGTTGACTTAGAGCAACCGATACGACGC	-0.15	0.294	0.597	0.671	0.318	0.0226	0.0225	-0.0313
GCATATAGGTAATACAAGGTGAAAGTACGATTGT	0.886	0.699	0.793	0.0522	0.99	4.29	0.806	0.163
ACTAGTTGGTCTGCTGAGGTCACACACAATTCGG	3.79	3.33	2.94	1.37	3.45	4.32	5.25	3.1

Source: the supplement of paper PMC6555819
